# Laboratory results from ChEMBL document CHEMBL3988442, “University of Dundee, Small-Polar-MMV Screening Library” (2021).
# For some of these results: Results with a measured potency or affinity are listed apart.
# Key:
# Design in all cases: scale not given: direction of the effect not stated beside the values
# [1] = target: Protein translocase subunit SecA (Escherichia coli (strain K12)) (UniProt P10408); experiment: Assay to Identify E. coli SecA ATPase Inhibitors; format: functional; conditions: 30 µM
# Sequence of Protein translocase subunit SecA (Escherichia coli (strain K12)) (P10408 whole entry): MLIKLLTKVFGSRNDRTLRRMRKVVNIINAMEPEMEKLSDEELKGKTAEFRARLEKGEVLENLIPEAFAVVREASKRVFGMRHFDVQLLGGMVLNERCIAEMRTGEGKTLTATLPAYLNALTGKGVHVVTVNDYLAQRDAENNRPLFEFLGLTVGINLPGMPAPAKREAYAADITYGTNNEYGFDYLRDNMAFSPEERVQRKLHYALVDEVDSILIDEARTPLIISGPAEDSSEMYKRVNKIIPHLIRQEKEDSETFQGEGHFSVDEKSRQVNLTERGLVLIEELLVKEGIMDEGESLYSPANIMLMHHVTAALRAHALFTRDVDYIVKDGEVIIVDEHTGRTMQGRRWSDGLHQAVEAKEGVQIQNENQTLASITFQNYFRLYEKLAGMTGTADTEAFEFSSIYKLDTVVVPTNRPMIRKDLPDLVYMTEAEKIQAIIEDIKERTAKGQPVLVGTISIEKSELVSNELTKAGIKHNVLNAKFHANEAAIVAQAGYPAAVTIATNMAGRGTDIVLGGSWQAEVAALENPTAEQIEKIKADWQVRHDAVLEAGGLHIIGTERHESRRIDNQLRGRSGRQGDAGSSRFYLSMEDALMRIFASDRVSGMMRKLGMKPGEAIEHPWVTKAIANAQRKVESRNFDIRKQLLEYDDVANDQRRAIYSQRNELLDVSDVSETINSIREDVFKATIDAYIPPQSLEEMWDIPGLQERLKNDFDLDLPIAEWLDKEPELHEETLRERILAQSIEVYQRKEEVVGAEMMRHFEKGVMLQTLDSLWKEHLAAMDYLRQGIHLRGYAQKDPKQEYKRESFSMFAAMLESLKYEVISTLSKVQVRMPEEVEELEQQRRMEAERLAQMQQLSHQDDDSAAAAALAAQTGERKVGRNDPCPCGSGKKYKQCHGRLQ
# [2] = target: T1, Ubiquitin-activating enzyme e1, putative (Leishmania donovani (strain BPK282A1)) (UniProt E9BSI1); experiment: Leishmania donovani Ubiquitin Activating Enzyme (LdE1); format: functional; conditions: 30 µM
# T1 sequence (whole entry): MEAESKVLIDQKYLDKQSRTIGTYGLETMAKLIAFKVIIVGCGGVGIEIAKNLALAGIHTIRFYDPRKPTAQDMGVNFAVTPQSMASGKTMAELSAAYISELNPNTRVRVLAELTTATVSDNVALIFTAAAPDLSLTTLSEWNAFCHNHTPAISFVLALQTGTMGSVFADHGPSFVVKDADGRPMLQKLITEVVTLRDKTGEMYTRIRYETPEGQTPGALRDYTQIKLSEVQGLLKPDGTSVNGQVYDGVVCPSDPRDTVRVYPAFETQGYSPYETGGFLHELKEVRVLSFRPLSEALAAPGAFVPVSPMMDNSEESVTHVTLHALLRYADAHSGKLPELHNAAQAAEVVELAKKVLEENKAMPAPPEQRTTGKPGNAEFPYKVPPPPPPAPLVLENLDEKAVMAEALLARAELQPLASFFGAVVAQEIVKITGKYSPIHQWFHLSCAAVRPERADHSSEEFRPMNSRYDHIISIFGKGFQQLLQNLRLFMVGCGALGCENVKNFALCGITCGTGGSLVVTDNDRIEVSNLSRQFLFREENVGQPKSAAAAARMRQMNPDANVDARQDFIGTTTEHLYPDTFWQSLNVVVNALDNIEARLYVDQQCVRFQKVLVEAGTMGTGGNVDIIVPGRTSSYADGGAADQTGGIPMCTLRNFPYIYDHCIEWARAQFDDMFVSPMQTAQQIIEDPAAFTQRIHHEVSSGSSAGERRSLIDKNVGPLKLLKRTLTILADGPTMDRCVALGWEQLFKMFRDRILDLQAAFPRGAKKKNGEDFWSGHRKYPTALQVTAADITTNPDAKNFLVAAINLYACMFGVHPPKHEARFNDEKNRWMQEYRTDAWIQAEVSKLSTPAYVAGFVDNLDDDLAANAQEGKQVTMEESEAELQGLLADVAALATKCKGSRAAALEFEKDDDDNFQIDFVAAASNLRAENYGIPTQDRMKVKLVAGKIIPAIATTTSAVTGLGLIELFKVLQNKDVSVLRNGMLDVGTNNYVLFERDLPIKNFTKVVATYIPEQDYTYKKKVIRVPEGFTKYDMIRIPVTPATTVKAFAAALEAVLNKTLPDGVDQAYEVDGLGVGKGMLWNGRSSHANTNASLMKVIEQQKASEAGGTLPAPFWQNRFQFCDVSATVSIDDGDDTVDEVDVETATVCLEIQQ
# [3] = target: AMP-activated protein kinase, AMPK (Homo sapiens) (UniProt P54646+O43741+P54619+Q9UGJ0+Q9Y478+Q13131+Q9UGI9); experiment: AMP-dependent Kinase enzyme assay. An in vitro enzyme assay that detects ADP turnover that is directly proportional to AMPK activity. This uses naive AMPK that is activated during the assay with MK-8722; format: functional; conditions: 30 µM
# [4] = target: Sialic acid-binding Ig-like lectin 9 (Homo sapiens) (UniProt Q9Y336); experiment: Hs-Siglec9 ALPHAscreen SOP 20170721; conditions: 10 µM
# Sequence of Sialic acid-binding Ig-like lectin 9 (Homo sapiens) (Q9Y336 whole entry): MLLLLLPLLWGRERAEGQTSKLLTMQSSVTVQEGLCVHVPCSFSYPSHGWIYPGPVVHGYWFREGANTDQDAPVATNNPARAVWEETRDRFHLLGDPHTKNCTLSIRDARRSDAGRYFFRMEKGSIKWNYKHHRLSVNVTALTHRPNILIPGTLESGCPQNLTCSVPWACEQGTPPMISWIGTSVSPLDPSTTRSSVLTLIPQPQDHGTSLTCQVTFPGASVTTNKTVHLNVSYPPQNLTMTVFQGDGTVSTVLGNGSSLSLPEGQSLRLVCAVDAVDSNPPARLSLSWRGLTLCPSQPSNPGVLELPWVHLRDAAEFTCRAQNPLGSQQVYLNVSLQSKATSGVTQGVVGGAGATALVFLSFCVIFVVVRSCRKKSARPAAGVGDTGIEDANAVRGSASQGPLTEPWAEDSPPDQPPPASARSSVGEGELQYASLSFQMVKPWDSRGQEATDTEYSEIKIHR
# Trypanosoma cruzi = experiment: Trypanosoma cruzi phosphomannomutase and mannose-1-phosphate guanylyltransferase assay; format: functional; conditions: 10 µM
# [5] = target: T2, Arginase-2, mitochondrial (Homo sapiens) (UniProt P78540); experiment: in vitro enzyme assay to detect the production of urea directly proportional to the activity of Arginase II; format: functional; conditions: 33.3 µM; also: in the data most compounds retested in dose-response had high values
# T2 sequence (whole entry): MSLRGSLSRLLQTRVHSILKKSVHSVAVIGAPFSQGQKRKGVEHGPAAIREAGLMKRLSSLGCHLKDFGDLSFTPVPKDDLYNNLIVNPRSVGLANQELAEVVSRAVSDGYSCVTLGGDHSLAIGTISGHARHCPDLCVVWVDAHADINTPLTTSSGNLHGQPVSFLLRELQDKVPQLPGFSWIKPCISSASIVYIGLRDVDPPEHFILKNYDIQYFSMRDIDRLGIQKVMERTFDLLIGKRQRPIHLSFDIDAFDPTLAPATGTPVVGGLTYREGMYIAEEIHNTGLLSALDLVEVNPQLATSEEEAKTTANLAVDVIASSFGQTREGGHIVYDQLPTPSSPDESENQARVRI
# [6] = target: T3, Proteasome subunit beta (Trypanosoma cruzi) (UniProt O96673); experiment: Trypanosoma cruzi proteasome chymotrypsin-like activity (TcProtChymo) assay.; also: in the data most compounds retested in dose-response had high values; format: functional; conditions: 9.37 µM
# T3 sequence (whole entry): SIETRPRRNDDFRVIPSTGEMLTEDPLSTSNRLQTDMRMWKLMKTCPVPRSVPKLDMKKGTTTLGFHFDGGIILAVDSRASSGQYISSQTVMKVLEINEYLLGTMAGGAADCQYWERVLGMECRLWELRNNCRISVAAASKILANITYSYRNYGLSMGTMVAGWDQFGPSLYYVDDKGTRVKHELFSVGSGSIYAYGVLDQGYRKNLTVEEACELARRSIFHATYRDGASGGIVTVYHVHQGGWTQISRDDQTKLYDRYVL
# Homo sapiens = species on record: Homo sapiens; experiment: To identify inhibition of the IFN signalling (Jak-Stat) pathway via expression of an eGFP reporter gene under the control of an IFN-stimulated response element (ISRE) containing MxA promoter.; format: functional; conditions: 30 µM
# [7] = target: T4, Tyrosyl-tRNA synthetase, putative (Trypanosoma cruzi (strain CL Brener)) (UniProt Q4DSP6); experiment: Trypanosoma cruzi tyrosyl tRNA synthetase (TcYRS) _High Tyrosine SOP; format: functional; conditions: 30 µM; also: in the data most compounds retested in dose-response had high values
# T4 sequence (whole entry): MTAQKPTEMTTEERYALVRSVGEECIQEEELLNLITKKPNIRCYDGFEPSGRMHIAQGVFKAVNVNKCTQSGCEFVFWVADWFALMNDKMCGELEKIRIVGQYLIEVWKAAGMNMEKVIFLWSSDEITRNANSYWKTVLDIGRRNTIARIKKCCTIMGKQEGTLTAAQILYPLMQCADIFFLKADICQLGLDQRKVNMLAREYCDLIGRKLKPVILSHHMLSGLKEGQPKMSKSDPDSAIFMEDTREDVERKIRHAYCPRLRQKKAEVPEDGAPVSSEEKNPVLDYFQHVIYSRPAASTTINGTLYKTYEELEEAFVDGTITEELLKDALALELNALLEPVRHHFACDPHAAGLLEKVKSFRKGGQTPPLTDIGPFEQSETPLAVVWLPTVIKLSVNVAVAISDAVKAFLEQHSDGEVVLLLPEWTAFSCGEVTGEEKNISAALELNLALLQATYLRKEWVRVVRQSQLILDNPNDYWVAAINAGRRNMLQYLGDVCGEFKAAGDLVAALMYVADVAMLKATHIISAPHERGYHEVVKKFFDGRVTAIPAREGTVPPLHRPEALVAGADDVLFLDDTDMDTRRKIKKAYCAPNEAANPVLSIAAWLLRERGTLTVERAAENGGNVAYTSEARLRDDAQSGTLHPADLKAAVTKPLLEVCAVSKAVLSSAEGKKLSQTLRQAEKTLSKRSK
# [8] = target: T4, Tyrosyl-tRNA synthetase, putative (Trypanosoma cruzi (strain CL Brener)); experiment: Trypanosoma cruzi tyrosyl tRNA synthetase (TcYRS) SOP; format: functional; conditions: 30 µM
# [9] = target: Chromo domain-containing protein 1 (Saccharomyces cerevisiae (strain ATCC 204508 / S288c) (Baker's yeast)) (UniProt P32657); experiment: ScCHD-1 Enzyme Inhibition Assay; format: functional; conditions: 30 µM; also: in the data most compounds retested in dose-response had high values
# Sequence of Chromo domain-containing protein 1 (Saccharomyces cerevisiae (strain ATCC 204508 / S288c) (Baker's yeast)) (P32657 whole entry, the tested form may be a part): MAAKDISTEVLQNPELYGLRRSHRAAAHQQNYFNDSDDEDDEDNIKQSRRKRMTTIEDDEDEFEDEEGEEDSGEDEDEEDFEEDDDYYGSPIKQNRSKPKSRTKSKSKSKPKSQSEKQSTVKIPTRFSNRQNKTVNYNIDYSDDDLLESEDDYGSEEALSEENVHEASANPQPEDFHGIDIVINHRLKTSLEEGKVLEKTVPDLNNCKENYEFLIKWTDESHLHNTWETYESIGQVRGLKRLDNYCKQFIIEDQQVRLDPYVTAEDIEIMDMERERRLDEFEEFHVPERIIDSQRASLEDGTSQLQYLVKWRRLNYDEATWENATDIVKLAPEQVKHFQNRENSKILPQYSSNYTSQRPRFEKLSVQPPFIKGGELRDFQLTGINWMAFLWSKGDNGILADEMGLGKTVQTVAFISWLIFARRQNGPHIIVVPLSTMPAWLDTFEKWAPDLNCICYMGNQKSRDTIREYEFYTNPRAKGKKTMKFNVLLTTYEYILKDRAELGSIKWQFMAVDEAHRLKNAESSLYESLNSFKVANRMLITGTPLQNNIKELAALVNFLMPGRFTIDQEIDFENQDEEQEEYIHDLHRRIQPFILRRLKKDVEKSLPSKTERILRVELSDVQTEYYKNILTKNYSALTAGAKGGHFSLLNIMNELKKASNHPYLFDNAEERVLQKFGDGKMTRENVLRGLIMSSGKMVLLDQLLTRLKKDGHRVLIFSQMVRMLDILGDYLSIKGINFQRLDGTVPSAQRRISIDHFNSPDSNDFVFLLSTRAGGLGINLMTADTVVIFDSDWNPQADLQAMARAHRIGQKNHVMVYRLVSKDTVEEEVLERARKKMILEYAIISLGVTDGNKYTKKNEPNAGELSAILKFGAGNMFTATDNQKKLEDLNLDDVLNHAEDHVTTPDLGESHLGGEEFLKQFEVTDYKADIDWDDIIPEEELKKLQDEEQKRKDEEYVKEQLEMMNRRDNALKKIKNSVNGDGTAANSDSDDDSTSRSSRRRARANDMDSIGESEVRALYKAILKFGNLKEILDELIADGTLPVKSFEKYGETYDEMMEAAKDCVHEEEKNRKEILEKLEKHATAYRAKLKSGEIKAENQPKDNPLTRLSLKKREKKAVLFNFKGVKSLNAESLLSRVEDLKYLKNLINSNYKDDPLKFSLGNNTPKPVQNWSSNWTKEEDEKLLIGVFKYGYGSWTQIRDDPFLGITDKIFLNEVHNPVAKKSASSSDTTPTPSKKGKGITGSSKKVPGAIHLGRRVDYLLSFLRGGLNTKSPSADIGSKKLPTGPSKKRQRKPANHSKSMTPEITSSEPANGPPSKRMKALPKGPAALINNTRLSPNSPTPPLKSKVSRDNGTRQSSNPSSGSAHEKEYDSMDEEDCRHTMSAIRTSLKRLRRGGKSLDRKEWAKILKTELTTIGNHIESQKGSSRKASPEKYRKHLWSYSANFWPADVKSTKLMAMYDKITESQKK
SMILES,Percent Effect [1] [%],Percent Effect [2] [%],Percent Effect [3] [%],Percent Effect [4] [%],Percent Effect (Trypanosoma cruzi) [%],Percent Effect [5] [%],Percent Effect [6] [%],Percent Effect (Homo sapiens) [%],Percent Effect [7] [%],Percent Effect [8] [%],Percent Effect [9] [%]
CCCNCc1cc2c(C)cc(C)cc2n2c(=O)n(C)nc12,-5.13,4.05,11,0.45,4.94,9.05,5.62,16.2,4.3,3.9,-20
CN(Cc1ccco1)C(=O)CN1CCCCC1Cn1cccn1 (stereo unspecified),1.65,0,6.46,-9.17,-1.27,-2.74,17.1,-30.8,4.76,9.41,-9.28
Cn1ccc(C(=O)NC2CCC23CCN(Cc2cccnc2)CC3)c1 (stereo unspecified),-1.54,2.74,5.78,0.617,0,0.399,5.39,2.32,-1.04,-3.7,0.517
COc1cccc(CCC(=O)N2CCCC(n3cc(C)cn3)C2)c1 (stereo unspecified),0.219,-3.8,11.1,-1.76,-0.923,9.25,1.03,-7.62,-5.21,0,-20
c1cnc(NCc2cncc3c2CCN(Cc2cccs2)C3)nc1,-0.336,10.7,8.51,-0.683,-7.28,2.1,9.43,12.1,3.19,8.97,-5.11
COC(=O)c1sccc1S(=O)(=O)N1CCC(Oc2cccnn2)CC1,-0.0971,-5.48,16.5,-5.94,-3.33,1.36,9.58,9.58,-6.45,0,-3.65
Cc1cc(C(=O)N2CCCC(c3noc(C)n3)C2)[nH]n1 (stereo unspecified),-10.3,15.2,-4.15,16.6,10.3,-3.04,-2.21,12.9,8.37,21.5,-9.72
COc1cc(C(=O)Nc2c(C)noc2C)ccc1C,-3.57,17.7,2.44,6.13,3.87,-4.56,1.88,18.6,4.43,16.5,-5.84
O=C(Nc1cccc(CNCc2cccs2)c1)C1CCCC1,-4.41,13.2,-0.852,-3.26,2.15,-2.16,2.45,3.75,6.4,18.5,-4.46
COCC1COCCC12CCN(CCc1ccccc1)CC2 (stereo unspecified),-4.75,2.7,0.285,0.939,6.84,-3.33,16.5,1.25,6.93,8.54,0.841
CCCOCC(=O)NS(=O)(=O)c1ccc2c(c1)OCCCO2,-8.22,0,0.981,-3.65,-6.07,0,-0.423,13.9,-2.46,-6.17,1.45
